According to the supplement of paper PMC10849652:
About 8,800 targets were measured; listed, in parts, are those with a hit and a random draw of the rest. About 0.5% of all pairs of compound and target were hits.

Columns and labels:
Assay in all cases: log2 fold change, soluble protein after heating vs DMSO (PISA); higher = thermal stabilisation; K562 lysate, 10 uM; active = over 0.2 and 3.5 SD of the protein, either way, in both replicates (recomputed)
[1] = compound: C1=CC=C(C=C1)[C@H](COC2=CC3=C(C=C2)NC(=O)N3)NC(=O)C4=CC=CN(C4=O)CC5=CC(=C(C=C5)F)F
Method in brief: (§1)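 Quantification was by TMTpro 16plex LC-MS/MS with equalised channel sums, applied to the supernatant after 21,000xg for 90 min. Samples were crude K562 extract at 1 mg/mL protein in PBS pH 7.4 with 1 mM MgCl2, treated with 10 μM compound for 30 min, heated for 3 min across 48°C-58°C, pooled and brought to 0.5% NP-40 at 4°C. Values are log-two fold changes in thermal stability relative to solvent controls, from duplicates.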

[2] = compound: CC1=C(SC2=C1C(=N[C@H](C3=NN=C(N32)C)CC(=O)N)C4=CC=C(C=C4)Cl)C
Method in brief: as §1

[3] = compound: CC1=C2C(=CC=C1)N=C(N(C2=O)C3=CC=CC=C3C)CN4C=NC5=C(N=CN=C54)N
Method in brief: as §1

[4] = compound: Cc1sc2c(c1C)C(c1ccc(Cl)cc1)=N[C@@H](CC(=O)OC(C)(C)C)c1nnc(C)n1-2
Method in brief: as §1

[5] = compound: c1ccc([C@@H]2C[C@H]2NC2CCNCC2)cc1
Method in brief: as §1

Measured: log2 fold change

TPD52L2 isoform 7 (UniProt O43399)
inactive: [1] 0.046 | [2] -0.036 | [3] -0.024 | [4] 0.024 | [5] -0.058

TBL2 (UniProt Q9Y4P3)
inactive: [1] 0.01 | [2] 0.057 | [3] 0.033 | [4] 0.039 | [5] 0.071

TOE1 (UniProt Q96GM8)
inactive: [1] 0.063 | [2] -0.01 | [3] 0.03 | [4] 0.032 | [5] 0.01

TK1 (UniProt K7ERV3)
inactive: [1] -0.044 | [2] 0.007 | [3] -0.017 | [4] -0.002 | [5] -0.037

UBA1 (UniProt P22314)
UniProt P22314, sequence (P22314 whole entry, looked up): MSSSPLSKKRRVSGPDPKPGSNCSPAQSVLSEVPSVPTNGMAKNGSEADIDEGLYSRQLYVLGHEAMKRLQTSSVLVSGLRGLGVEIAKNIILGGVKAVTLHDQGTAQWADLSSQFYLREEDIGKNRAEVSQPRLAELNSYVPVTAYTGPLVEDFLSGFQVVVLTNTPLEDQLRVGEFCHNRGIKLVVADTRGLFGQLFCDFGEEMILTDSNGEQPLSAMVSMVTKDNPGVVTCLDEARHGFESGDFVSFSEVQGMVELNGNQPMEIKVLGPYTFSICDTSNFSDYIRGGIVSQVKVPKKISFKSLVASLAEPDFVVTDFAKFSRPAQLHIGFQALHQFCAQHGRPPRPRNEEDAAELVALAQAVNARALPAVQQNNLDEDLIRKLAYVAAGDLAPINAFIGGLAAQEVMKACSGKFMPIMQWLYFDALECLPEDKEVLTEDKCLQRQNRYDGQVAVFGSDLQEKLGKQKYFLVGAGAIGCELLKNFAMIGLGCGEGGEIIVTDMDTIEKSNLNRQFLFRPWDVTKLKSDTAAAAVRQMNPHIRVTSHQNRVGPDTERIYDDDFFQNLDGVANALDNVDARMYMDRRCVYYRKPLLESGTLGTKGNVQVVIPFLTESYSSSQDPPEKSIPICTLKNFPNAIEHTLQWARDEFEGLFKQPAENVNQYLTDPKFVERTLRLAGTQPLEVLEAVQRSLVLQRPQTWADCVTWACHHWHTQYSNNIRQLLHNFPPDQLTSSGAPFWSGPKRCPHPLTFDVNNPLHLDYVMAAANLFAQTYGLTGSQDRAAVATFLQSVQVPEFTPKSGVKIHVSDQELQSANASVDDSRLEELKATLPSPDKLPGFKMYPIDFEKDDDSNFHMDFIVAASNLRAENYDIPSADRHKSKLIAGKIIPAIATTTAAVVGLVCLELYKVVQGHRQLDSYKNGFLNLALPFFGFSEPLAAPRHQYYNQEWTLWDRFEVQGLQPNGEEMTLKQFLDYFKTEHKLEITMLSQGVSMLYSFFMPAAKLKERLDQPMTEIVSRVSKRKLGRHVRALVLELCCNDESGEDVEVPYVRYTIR
inactive: [1] -0.018 | [2] 0.043 | [3] 0 | [4] 0.045 | [5] 0.04

TUBGCP4 (UniProt Q9UGJ1)
UniProt Q9UGJ1, sequence (Q9UGJ1 whole entry, looked up): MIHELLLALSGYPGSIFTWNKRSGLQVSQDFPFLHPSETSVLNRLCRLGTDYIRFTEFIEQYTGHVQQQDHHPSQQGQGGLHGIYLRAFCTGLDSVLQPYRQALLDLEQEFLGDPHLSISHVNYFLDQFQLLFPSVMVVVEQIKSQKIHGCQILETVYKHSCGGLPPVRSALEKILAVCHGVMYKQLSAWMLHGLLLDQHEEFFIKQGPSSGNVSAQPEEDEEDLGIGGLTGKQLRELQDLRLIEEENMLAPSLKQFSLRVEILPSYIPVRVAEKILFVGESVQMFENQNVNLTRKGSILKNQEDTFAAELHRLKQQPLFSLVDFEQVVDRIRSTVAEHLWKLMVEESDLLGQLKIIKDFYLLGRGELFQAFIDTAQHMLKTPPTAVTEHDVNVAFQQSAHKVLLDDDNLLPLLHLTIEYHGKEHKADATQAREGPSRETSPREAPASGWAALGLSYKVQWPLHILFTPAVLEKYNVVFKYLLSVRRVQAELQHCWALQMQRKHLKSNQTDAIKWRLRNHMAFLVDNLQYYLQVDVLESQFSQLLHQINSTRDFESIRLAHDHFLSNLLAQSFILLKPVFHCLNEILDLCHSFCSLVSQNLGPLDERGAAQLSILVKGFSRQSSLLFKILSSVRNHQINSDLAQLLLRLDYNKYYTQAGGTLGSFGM
inactive: [1] -0.005 | [2] 0.019 | [3] 0.012 | [4] -0.027 | [5] -0.007

TMEM97 (UniProt Q5BJF2)
UniProt Q5BJF2, sequence (Q5BJF2 whole entry, looked up): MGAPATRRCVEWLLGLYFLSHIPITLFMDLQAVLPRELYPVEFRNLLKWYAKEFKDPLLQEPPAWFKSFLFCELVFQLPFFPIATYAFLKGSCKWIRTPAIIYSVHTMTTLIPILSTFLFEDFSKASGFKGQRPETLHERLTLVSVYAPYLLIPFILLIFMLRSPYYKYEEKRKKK
inactive: [1] 0.048 | [2] 0.015 | [3] -0.016 | [4] -0.081 | [5] -0.153

TUBA4A (UniProt P68366)
inactive: [1] -0.068 | [2] 0.013 | [3] 0.03 | [4] -0.024 | [5] 0.019

TPST2 (UniProt O60704)
inactive: [1] -0.034 | [2] 0.021 | [3] -0.028 | [4] -0.054 | [5] -0.384

TBRG4 (UniProt Q969Z0)
inactive: [1] -0.071 | [2] 0.024 | [3] 0.018 | [4] 0.052 | [5] 0.094

TMEM263 (UniProt Q8WUH6)
inactive: [1] -0.286 | [2] -0.048 | [3] 0.211 | [4] -0.138 | [5] -0.073

TROAP (UniProt Q12815)
inactive: [1] -0.008 | [2] 0.12 | [3] 0.024 | [4] 0.057 | [5] 0.096

TTF2 (UniProt Q9UNY4)
inactive: [1] -0.092 | [2] 0.029 | [3] 0.003 | [4] 0.127 | [5] 0.003

TPM1 isoform 4 (UniProt P09493)
inactive: [1] -0.008 | [2] -0.012 | [3] 0 | [4] 0.003 | [5] 0.056

TUBE1 (UniProt Q9UJT0)
UniProt Q9UJT0, sequence (Q9UJT0 whole entry, looked up): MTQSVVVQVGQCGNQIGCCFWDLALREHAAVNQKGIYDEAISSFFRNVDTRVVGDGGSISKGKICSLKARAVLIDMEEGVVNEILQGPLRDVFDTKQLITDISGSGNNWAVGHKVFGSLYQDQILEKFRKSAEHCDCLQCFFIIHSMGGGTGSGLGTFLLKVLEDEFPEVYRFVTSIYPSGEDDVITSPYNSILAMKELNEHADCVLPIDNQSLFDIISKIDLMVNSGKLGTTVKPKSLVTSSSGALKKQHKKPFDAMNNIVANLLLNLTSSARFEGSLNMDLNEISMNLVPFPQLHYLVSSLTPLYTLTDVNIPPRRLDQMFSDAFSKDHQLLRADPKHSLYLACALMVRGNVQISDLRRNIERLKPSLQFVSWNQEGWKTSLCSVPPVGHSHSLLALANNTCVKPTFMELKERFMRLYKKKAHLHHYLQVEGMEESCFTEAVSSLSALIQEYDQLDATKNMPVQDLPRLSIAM
inactive: [1] -0.019 | [2] 0.003 | [3] 0.019 | [4] -0.064 | [5] 0.107

THOC5 (UniProt Q13769)
inactive: [1] 0.026 | [2] 0.048 | [3] 0.016 | [4] -0.01 | [5] 0.006

TLK1 isoform 2 (UniProt Q9UKI8)
inactive: [1] 0.005 | [2] -0.02 | [3] -0.026 | [4] -0.025 | [5] -0.072

TMEM177 (UniProt Q53S58)
UniProt Q53S58, sequence (Q53S58 whole entry, looked up): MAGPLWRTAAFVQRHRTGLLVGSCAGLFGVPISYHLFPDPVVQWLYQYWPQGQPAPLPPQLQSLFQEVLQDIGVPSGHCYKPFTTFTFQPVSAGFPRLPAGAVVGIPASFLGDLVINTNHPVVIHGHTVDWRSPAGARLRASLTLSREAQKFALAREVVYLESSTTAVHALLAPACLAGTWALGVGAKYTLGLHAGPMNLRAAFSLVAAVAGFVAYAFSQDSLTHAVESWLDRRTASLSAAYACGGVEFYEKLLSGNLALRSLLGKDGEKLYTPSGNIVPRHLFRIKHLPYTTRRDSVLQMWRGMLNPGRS
inactive: [1] 0.002 | [2] -0.009 | [3] 0.015 | [5] 0.068

TNPO3 (UniProt Q9Y5L0)
inactive: [1] -0.024 | [2] 0.07 | [3] -0.003 | [4] 0.009 | [5] -0.029

UBR3 isoform 4 (UniProt Q6ZT12)
inactive: [1] -0.027 | [2] -0.032 | [3] 0.009 | [4] -0.016 | [5] 0.076

TCP11L1 (UniProt Q9NUJ3)
inactive: [1] -0.023 | [2] -0.031 | [3] -0.02 | [4] -0.021 | [5] -0.095

TPM4 (UniProt P67936)
inactive: [1] -0.003 | [2] 0.057 | [3] -0.021 | [4] -0.025 | [5] -0.04

UBE3C (UniProt Q15386)
UniProt Q15386, sequence (Q15386 whole entry, looked up): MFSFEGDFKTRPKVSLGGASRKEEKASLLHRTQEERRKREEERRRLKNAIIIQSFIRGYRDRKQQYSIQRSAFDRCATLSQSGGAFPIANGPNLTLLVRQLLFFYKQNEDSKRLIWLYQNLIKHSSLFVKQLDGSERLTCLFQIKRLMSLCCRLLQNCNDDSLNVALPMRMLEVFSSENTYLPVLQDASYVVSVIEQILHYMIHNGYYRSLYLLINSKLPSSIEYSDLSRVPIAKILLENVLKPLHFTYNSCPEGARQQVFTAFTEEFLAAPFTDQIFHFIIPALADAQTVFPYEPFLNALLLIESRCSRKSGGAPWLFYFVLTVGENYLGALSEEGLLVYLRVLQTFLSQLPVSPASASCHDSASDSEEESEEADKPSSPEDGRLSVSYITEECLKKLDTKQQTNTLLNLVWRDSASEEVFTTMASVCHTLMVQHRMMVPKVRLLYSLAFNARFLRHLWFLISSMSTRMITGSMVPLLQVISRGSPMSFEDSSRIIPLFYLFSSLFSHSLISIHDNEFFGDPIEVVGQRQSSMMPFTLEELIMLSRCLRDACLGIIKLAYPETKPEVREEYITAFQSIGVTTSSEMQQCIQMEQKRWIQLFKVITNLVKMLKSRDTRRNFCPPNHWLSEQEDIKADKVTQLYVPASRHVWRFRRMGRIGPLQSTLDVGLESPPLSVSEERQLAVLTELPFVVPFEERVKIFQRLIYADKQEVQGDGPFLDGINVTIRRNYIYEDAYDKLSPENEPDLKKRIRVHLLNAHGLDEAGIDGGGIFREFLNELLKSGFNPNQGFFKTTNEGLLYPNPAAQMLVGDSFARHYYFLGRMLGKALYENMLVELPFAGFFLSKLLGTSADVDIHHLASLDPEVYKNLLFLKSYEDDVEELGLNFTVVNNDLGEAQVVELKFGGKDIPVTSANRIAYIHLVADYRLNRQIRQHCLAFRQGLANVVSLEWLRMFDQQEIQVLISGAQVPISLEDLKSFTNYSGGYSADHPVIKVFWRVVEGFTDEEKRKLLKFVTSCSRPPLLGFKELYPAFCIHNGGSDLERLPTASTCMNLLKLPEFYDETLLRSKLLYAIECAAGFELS
inactive: [1] -0.027 | [2] -0.04 | [3] 0.127 | [4] 0.066 | [5] 0.039

TUT4 (UniProt Q5TAX3)
inactive: [1] -0.032 | [2] -0.024 | [3] 0.035 | [4] 0.009 | [5] -0.021

TBCE (UniProt Q15813)
inactive: [1] 0.008 | [2] -0.027 | [3] 0.014 | [4] 0.008 | [5] 0.015

TCF12 isoform 3 (UniProt Q99081)
inactive: [1] 0.062 | [2] -0.072 | [3] 0.014 | [4] -0.048 | [5] -0.046

TPM4 isoform 2 (UniProt P67936)
inactive: [1] -0.059 | [2] -0.012 | [3] 0.02 | [4] 0.053 | [5] 0.1

TUBAL3 (UniProt A6NHL2)
inactive: [1] -0.034 | [2] -0.051 | [3] 0.045 | [4] -0.189 | [5] -0.255

TUBB6 (UniProt K7ES63)
inactive: [1] -0.115 | [2] 0.02 | [3] -0.028 | [5] -0.085

TGFBRAP1 (UniProt Q8WUH2)
inactive: [1] -0.035 | [2] 0.024 | [3] 0 | [4] 0.05 | [5] -0.014

TRIM33 isoform 2 (UniProt Q9UPN9)
UniProt Q9UPN9, sequence (Q9UPN9 whole entry, looked up): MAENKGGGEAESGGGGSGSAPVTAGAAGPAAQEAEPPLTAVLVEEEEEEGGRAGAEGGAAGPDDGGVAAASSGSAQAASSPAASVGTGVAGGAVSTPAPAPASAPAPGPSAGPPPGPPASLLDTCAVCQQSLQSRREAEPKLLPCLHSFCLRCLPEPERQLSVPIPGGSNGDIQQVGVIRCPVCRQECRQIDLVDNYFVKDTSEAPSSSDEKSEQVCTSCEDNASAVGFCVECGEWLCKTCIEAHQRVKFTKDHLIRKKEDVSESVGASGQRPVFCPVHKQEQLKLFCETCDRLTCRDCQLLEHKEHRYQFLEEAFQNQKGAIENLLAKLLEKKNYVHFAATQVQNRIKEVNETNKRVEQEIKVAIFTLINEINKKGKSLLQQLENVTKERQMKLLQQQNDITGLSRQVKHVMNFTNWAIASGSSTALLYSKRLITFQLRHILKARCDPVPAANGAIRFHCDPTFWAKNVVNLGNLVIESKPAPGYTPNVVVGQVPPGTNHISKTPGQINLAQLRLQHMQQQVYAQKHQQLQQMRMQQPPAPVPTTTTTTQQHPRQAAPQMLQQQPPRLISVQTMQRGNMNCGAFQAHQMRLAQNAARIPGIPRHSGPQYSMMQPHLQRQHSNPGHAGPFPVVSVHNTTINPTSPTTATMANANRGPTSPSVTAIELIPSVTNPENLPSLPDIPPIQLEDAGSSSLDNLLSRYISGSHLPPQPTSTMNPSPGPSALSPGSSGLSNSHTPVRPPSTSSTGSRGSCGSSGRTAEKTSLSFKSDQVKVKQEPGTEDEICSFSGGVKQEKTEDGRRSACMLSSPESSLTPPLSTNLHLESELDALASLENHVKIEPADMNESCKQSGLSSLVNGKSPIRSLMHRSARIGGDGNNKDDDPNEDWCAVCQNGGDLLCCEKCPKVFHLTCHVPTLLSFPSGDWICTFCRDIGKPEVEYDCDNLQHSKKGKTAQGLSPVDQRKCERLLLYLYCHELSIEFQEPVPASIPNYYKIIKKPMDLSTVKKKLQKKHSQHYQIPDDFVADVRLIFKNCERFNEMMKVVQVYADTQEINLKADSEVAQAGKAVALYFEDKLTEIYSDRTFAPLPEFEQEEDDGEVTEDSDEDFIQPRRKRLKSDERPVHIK
inactive: [1] 0.003 | [2] 0.009 | [3] 0.022 | [4] 0.011 | [5] 0.005

TRIM11 (UniProt Q96F44)
inactive: [1] 0.028 | [2] 0.035 | [3] 0.04 | [4] -0.011 | [5] -0.001

TTC12 isoform 2 (UniProt Q9H892)
inactive: [1] -0.123 | [2] -0.131 | [3] 0.033 | [4] 0.044 | [5] 0.058

TCF3 (UniProt P15923)
inactive: [1] -0.029 | [2] 0.006 | [3] -0.004 | [4] -0.032 | [5] -0.08

TUBGCP2 isoform 4 (UniProt Q9BSJ2)
inactive: [1] 0.009 | [2] -0.015 | [3] 0.035 | [4] 0.018 | [5] 0.097

UBAP2L isoform 5 (UniProt Q14157)
inactive: [1] -0.047 | [2] 0.049 | [3] -0.022 | [4] 0.029 | [5] -0.004

TPX2 (UniProt Q9ULW0)
inactive: [1] 0.04 | [2] -0.006 | [3] 0.008 | [4] -0.003 | [5] 0

UCHL5 isoform 3 (UniProt Q9Y5K5)
inactive: [1] -0.001 | [2] 0.033 | [3] 0.01 | [4] 0.015 | [5] 0.029

TUBA3C (UniProt P0DPH7)
inactive: [1] 0.012 | [2] 0.022 | [3] 0.029 | [4] -0.017 | [5] -0.074

UBE3B (UniProt Q7Z3V4)
inactive: [1] -0.085 | [2] -0.144 | [3] -0.047 | [4] -0.045 | [5] 0.078

TIMELESS (UniProt Q9UNS1)
inactive: [1] -0.013 | [2] 0.011 | [3] 0.01 | [4] 0.012 | [5] 0.02

TRA2A (UniProt Q13595)
inactive: [1] -0.076 | [2] 0.065 | [3] 0.034 | [4] -0.054 | [5] 0.004

TUBGCP5 (UniProt Q96RT8)
inactive: [1] -0.209 | [2] 0.088 | [3] 0.039 | [4] -0.093 | [5] 0.071

TRIM23 (UniProt P36406)
inactive: [1] 0.036 | [2] -0.05 | [3] 0.052 | [4] 0.034 | [5] -0.275

UBL5 (UniProt Q9BZL1)
UniProt Q9BZL1, sequence (Q9BZL1 whole entry, looked up): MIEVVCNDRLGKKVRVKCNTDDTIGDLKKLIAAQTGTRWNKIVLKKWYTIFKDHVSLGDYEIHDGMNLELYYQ
inactive: [1] 0.063 | [2] 0.008 | [3] -0.06 | [4] 0.005 | [5] -0.167

UCHL5 (UniProt Q5LJA9)
inactive: [1] 0.002 | [2] -0.059 | [3] -0.022 | [4] -0.251 | [5] 0.133

UBE2D1 (UniProt P51668)
inactive: [1] 0.056 | [2] 0.066 | [3] 0.02 | [4] -0.082 | [5] 0.016

TTLL12 (UniProt V9GY16)
inactive: [1] 0.022 | [2] 0.606 | [3] 0.066 | [5] -0.065

UFSP2 (UniProt Q9NUQ7)
inactive: [1] 0.059 | [2] 0 | [3] 0.057 | [4] -0.04 | [5] 0.022

TRAPPC9 isoform 2 (UniProt Q96Q05)
inactive: [1] 0.001 | [2] 0.05 | [3] 0 | [4] 0.055 | [5] -0.042

TFPI (UniProt P10646)
inactive: [1] 0.053 | [2] -0.116 | [3] -0.16 | [5] 0.269

TPP2 (UniProt P29144)
inactive: [1] 0.006 | [2] 0.008 | [3] -0.002 | [4] 0.039 | [5] 0.025

TMEM87B (UniProt Q96K49)
active: [1] 0.529
inactive: [2] 0.02 | [3] 0.075 | [4] 0.001 | [5] 0.038

TMOD1 (UniProt P28289)
inactive: [1] -0.003 | [2] 0.021 | [3] 0.043 | [4] 0.017 | [5] 0.002
